Source: PubChem
tim23-1 inh – growth inhibitors of tim23-1 mutant yeast. S. cerevisiae tim23-1 growth, BacTiter-Glo luminescence, 24 h. inhibition, % at 20 µM. 1.3% of 330,000 active;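 active means growth inhibition of the mutant yeast at or above 50%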;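 further: temperature-sensitive mutant grown at 25 °C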
TIM10 inh – growth inhibitors of TIM10 yeast strain | 1.4% of 330,000 active | inhibition, % at 10 µM | S. cerevisiae TIM10 strain growth, BacTiter-Glo luminescence, 24 h | AID 463195;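 active means inhibition of 40% or more at the single tested concentration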;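 further: wild-type TIM10 isogenic control strain grown at permissive 25 °C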
tim10-1 inh – growth inhibitors of tim10-1 mutant yeast | S. cerevisiae tim10-1 ts strain growth, BacTiter-Glo, 24 h | inhibition, % at 20 µM | 2.2% of 330,000 active;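 active means inhibition of at least 40%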;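 further: mutant grown at 25 °C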
NALP3 yeast inh – NALP3 inhibition in yeast | Yeast reconstituted NLRP3/ASC/caspase-1, beta-gal luminescence, 24 h | inhibition, % at 10 µM | AID 2825 | 0.39% of 330,000 active;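 active means inhibition of 50% or more; inactive means inhibition below 50%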
NALP1 inh – NALP1 inhibition | S. cerevisiae NALP1/ASC/caspase-1 growth, X-gal OD620, 72 h | inhibition, % at 10 µM | 0.61% of 280,000 active | AID 2071; in the data active means inhibition mostly above about 24%, no sharp cut-off; inactive means mostly below about 32%
tim10-1 confirm – confirmation of tim10-1 mutant yeast growth inhibitors. 56% of 7,400 active. inhibition, % at 20 µM. S. cerevisiae tim10-1 ts strain growth, BacTiter-Glo, 24 h. shares compounds with tim10-1 inh. AID 463213;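 active means inhibition of yeast growth at or above a set limit in either of two repeat tests at 20 µM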;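 further: tim10-1 mutant grown at permissive 25 °C to find synthetic lethal compounds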
TIM10 conf – confirmation of TIM10 yeast growth inhibitors; S. cerevisiae tim10 strain growth, BacTiter-Glo luminescence, 24 h; 63% of 4,600 active; shares compounds with TIM10 inh; AID 463215; inhibition, % at 10 µM;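 active means inhibition of yeast growth at or above a set limit in either of two replicates at 10 µM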; further: this counterscreen used the strain with wild-type TIM10
tim23-1 conf – confirmation of tim23-1 mutant yeast growth inhibitors; S. cerevisiae tim23-1 growth, BacTiter-Glo luminescence, 24 h; shares compounds with tim23-1 inh; inhibition, % at 20 µM; 83% of 4,400 active; AID 463218;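 active means inhibition above about 39% in either of two replicate wells at 20 µM, limit read from the data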;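 further: temperature-sensitive tim23-1 mutant grown at 25 °C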
Each line names hits and unclear results; the compound was inactive in the other large screens (follow-up assays come after a bar, where shown). Sampled rows, rich in hits. Any-hit rate of the full collection: about 4.1%.

[O-][n+]1c2c(c3c4non(O)c4ccc31)CCCC2	tim23-1 inh 62.5, TIM10 inh 61.1, tim10-1 inh 70.1 | tim10-1 confirm 70.2 | TIM10 conf 51.7 | tim23-1 conf 64.2
COc1ccc(/C(C)=N/NC(=S)NCc2ccco2)cc1	tim23-1 inh 50.8, tim10-1 inh 40.6 | tim10-1 confirm 47.9 | tim23-1 conf 54.3
O=C(Nc1ccc(Br)c(C(F)(F)F)c1)c1ccc(C(F)(F)F)cc1	tim23-1 inh 81.4, TIM10 inh 72.4, tim10-1 inh 45.1 (no result: NALP1 inh) | tim10-1 confirm 48.3 | TIM10 conf 81.4 | tim23-1 conf inactive
Cc1ccc(/C(N)=N/OC(=O)C23CC4CC(CC(C4)C2)C3)cc1	tim23-1 inh 79.7, TIM10 inh 84.8, tim10-1 inh 58.3 | tim10-1 confirm 41.6 | TIM10 conf 85.7 | tim23-1 conf 67.4
CC1(C)Cc2ccccc2-c2nc3n(c(=O)c21)CCS3	none
CCOc1ccc(C2=NNC(c3cccs3)=Nc3ccc(OC)cc32)cc1OCC	none
O/N=C/c1cn(-c2ccccc2)nc1-c1ccc2c(c1)OCCO2	none | TIM10 conf inactive
CC(=O)Oc1oc(-c2ccccc2)nc1C=Nc1ccccc1	tim23-1 inh 77.0, TIM10 inh 40.6, tim10-1 inh 53.4 | tim10-1 confirm 48.6 | TIM10 conf 44.0 | tim23-1 conf 76.2
Cc1cccc(Nc2ncnc3ccc(Br)cc23)c1	none
N#C/C(=C/c1ccc(N2CCCCCC2)o1)c1ccc(F)cc1	tim23-1 inh 60, TIM10 inh 42, tim10-1 inh 62 (no result: NALP1 inh) | tim10-1 confirm inactive | TIM10 conf 58 | tim23-1 conf 69
COC(=O)c1cc(S(=O)(=O)N2CCN(Cc3ccccc3)CC2)c[nH]1	none
Cc1cc(N2CCC(C)CC2)nc(-c2ccccc2O)n1	none
CCCCOc1ccc(C(O)C(CN2CCCCC2)c2ccccc2)cc1 (stereo unspecified)	none
CC1=NOC(=O)/C1=C\c1ccc(-c2cc(Cl)ccc2Cl)o1	tim23-1 inh 79.2, tim10-1 inh 50.6 | tim10-1 confirm inactive | tim23-1 conf 67.8
CC12CCC(C(=O)N(CSC(=S)N/N=C\c3ccccc3O)C1=O)C2(C)C (stereo unspecified)	tim23-1 inh 66, TIM10 inh 44, tim10-1 inh 47 | tim10-1 confirm inactive | TIM10 conf 38 | tim23-1 conf 57
CC(C)(C)C(=O)NN=C1CCC(c2ccccc2)CC1 (stereo unspecified)	none
O=C(COc1ccc(Cl)cc1Br)NC(=O)NC1CCCC1	tim23-1 inh 51.7, tim10-1 inh 51.1 (no result: NALP1 inh) | tim10-1 confirm 38.5 | tim23-1 conf 62.8
O=C(Nc1ccc(Br)c(C(F)(F)F)c1)c1ccccc1	tim23-1 inh 73.2, TIM10 inh 68.2, tim10-1 inh 58.0 | tim10-1 confirm 49.7 | TIM10 conf inactive | tim23-1 conf 78.5
O=C(CCNS(=O)(=O)c1cccc(C(F)(F)F)c1)NCc1ccco1	none (no result: NALP1 inh)
Cc1ccc(C(C(=O)NCc2ccc(F)cc2)N(Cc2ccco2)C(=O)c2snc(C(N)=O)c2N)o1 (stereo unspecified)	none
O=c1cc(-c2ccccc2)n(S(=O)(=O)c2ccccc2)o1	none
Cc1cccc(C)c1NC(=S)NC(=O)CCc1ccccc1	tim23-1 inh 56, TIM10 inh 47, tim10-1 inh 51 | tim10-1 confirm 35 | TIM10 conf 36 | tim23-1 conf 42
C/C(=N\OC(=O)Nc1ccc(Cl)cc1)c1ccc(F)c(F)c1	tim23-1 inh 57, tim10-1 inh 51 | tim10-1 confirm 54 | tim23-1 conf 59
N/C(=N/OC(=O)c1ccccc1Cl)c1ncc([N+](=O)[O-])s1	tim23-1 inh 54.7, TIM10 inh 61.8, tim10-1 inh 49.0 (no result: NALP1 inh) | tim10-1 confirm 50.1 | TIM10 conf 73.3 | tim23-1 conf inactive
COc1ccc(-c2nc3ccc(C)cn3c2NCc2ccc3c(c2)OCO3)cc1	none
CC(C)=N/N=C1/NC(=O)C(CC(=O)Nc2cc(Cl)ccc2C)S1 (stereo unspecified)	none
CN(C)S(=O)(=O)c1cccc(NC(=S)Nc2cc(Cl)cc(Cl)c2)c1	tim23-1 inh 52, TIM10 inh 60, tim10-1 inh 58 | tim10-1 confirm 36 | TIM10 conf inactive | tim23-1 conf 44
O=C(O)c1ccc(-c2cccc([N+](=O)[O-])c2)o1	none
CCOC(=O)c1[nH]c2c(c1-c1ccc(OC)cc1)C(=O)CC(c1ccc(OC)c(OC)c1)C2 (stereo unspecified)	none
COc1ccc(OC(C)C(=O)N2CCN(c3ccccn3)CC2)cc1 (stereo unspecified)	none
Cc1ccc(C)c2sc(N3CCN(C(=O)c4ccc([N+](=O)[O-])o4)CC3)nc12	tim23-1 inh 72.8, tim10-1 inh 70.1 (no result: NALP1 inh) | tim10-1 confirm 60.0 | tim23-1 conf inactive
COc1ccc(CCNC(=O)c2c(O)c3cccc4c3n(c2=O)CC4)cc1OC	tim23-1 inh 53, TIM10 inh 57, tim10-1 inh 43 | tim10-1 confirm inactive | TIM10 conf 30 | tim23-1 conf 45
C/C(N)=C(/C#N)C(=O)CSc1nc2cc(Cl)ccc2s1	tim23-1 inh 54.5, TIM10 inh 43.8, tim10-1 inh 50.1 | tim10-1 confirm 46.1 | TIM10 conf 37.4 | tim23-1 conf 55.8
CCOC(=O)c1ccc(N=Cc2nc(-c3ccccc3)oc2OC(C)=O)cc1	tim23-1 inh 57.9, TIM10 inh 45.4, tim10-1 inh 70.6 | tim10-1 confirm 54.7 | TIM10 conf 68.1 | tim23-1 conf 83.5
O=C(Nc1c(C(=O)N2CCOCC2)cnn1-c1ccccc1)c1ccc(F)cc1	none
Cc1cccc(CN2C(=O)/C(=C\c3ccc(C(=O)NCCCN4CCN(C)CC4)cc3)Oc3ccccc32)c1	tim23-1 inh 62, tim10-1 inh 44 | tim10-1 confirm inactive | tim23-1 conf 46
C/C(=C/c1ccccc1)C(=O)N1CCN(c2ccccc2F)CC1	none
Cc1ccc(NC(=O)c2ccc3ccccc3n2)nc1	TIM10 inh 70.2, tim10-1 inh 52.1 | tim10-1 confirm 36.0 | TIM10 conf 74.4
Cc1cccc(N(CC(=O)NCc2ccco2)C(=O)CCC(=O)Nc2nccs2)c1C	none
CC(C)c1cc(C(F)(F)F)n2nc(C(=O)Nc3ccc(-n4cnnn4)cc3)cc2n1	none (no result: NALP1 inh)
COc1ccc(CN2C(=O)[C@H]3Cc4c([nH]c5ccccc45)C(C)(C)N3C2=O)cc1	tim23-1 inh 51.5, TIM10 inh 41.3, tim10-1 inh 48.5 (no result: NALP1 inh) | tim10-1 confirm 39.3 | TIM10 conf 36.5 | tim23-1 conf 46.9
Cc1ccc(C(=O)Nc2cccc(NC(=O)c3cccs3)c2)c(C)c1	tim23-1 inh 53, tim10-1 inh 47 | tim10-1 confirm 36 | tim23-1 conf 50
COc1cc(C(=O)OC(C)C(=O)NC2CCCCC2C)c([N+](=O)[O-])cc1OC (stereo unspecified)	none (no result: NALP1 inh)
